One assay addresses Albumin (Bos taurus) (UniProt P02769). Nature of the assay: compounds binding labelled BSA control protein – biochemical, small-molecule microarray, Alexa647 label, 635/667 nm fluorescence, artefact control for SMM control protein annotation, profiling panel (AID 1118).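 Note: score merges 667 nm emission intensity and signal-to-noise per printed compound spot.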 Particulars: BSA-A647 binding, fluorescence 635 nm, higher = more signal.
The nature of assay [1]: probe aXIP binding to arrayed compounds – biochemical, NeuroSMM set, 635/667 nm fluorescence, primary screen (AID 1119).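 Note: probe is the protein aXip251-270 applied at 1 µg/mL to compound-printed slides; binding of probe to printed compounds measured as 667 nm fluorescence plus signal to noise.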 Particulars: small-molecule microarray, higher = more signal, called active from +8 up or from −8 down.
The nature of assay [2]: probe aNOTCH3 binding on compound microarray – biochemical, small-molecule microarray, 635/667 nm fluorescence, primary screen (AID 1120).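 Note: probe is a biotin-tagged antibody raised against NOTCH3 rather than NOTCH3 protein; score merges spot fluorescence near 667 nm with spot signal to noise.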 Particulars: higher = more signal.
The nature of assay [3]: probe aNOTCH2 binding on compound microarray – biochemical, small-molecule microarray, 635/667 nm fluorescence, primary screen (AID 1121).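 Note: score merges feature fluorescence read at 667 nm with its signal to noise.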 As to conditions: higher = more signal.
The target of assay [4] is Carbonic anhydrase 2 (Homo sapiens) (UniProt P00918). Nature of the assay: compounds binding carbonic anhydrase 2 – biochemical, small-molecule microarray, Alexa647-labelled CAII, profiling panel (AID 1122). As to conditions: CAII-A647 binding fluorescence, higher = more signal.
The nature of assay [5]: COS7 lysate on small-molecule microarray, probe aHis, 635 nm (AID 1123).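 Note: z-score combines 667nm fluorescence intensity with signal-to-noise per printed compound spot.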 Particulars: COS7 cell lysate, fluorescence, higher = more signal.
Assay [6] in a line: probe aLAP1 signal on lysate-treated microarray – cell lysate, small-molecule microarray, COS7 lysate, primary screen (AID 1124).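 Note: lysate comes from COS7 cells expressing LAP1 and is applied at 0.3 µg/mL; score merges spot fluorescence near 667 nm with signal-to-noise over triplicate slides.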 Particulars: probe aLAP1, fluorescence, higher = more signal.
The subject of a further assay is Sam68 (KHDRBS1). Nature of the assay: compounds binding KHDRBS1 protein – biochemical, small-molecule microarray, 635 nm fluorescence, primary screen (AID 1125).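 Note: score merges 667 nm channel intensity with signal to noise over triplicate slides.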 Particulars: higher = more signal.
Assay [7] relates to Chordin-like protein 2 (CHRDL2). As to the kind of experiment: compounds binding chordin-like 2 – biochemical, small-molecule microarray, 635 nm fluorescence, primary screen (AID 1126).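 Note: printed compound slides probed with Chrdl2 protein at 4 µg/mL for 1 h at 4 C; score merges 667 nm emission intensity with signal to noise over three replicate slides.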 As to conditions: fluorescence 635 nm, higher = more signal.
Assay [8] addresses Concanavalin-A (Canavalia ensiformis) (UniProt P02866). Nature of the assay: compounds binding concanavalin A lectin – biochemical, small-molecule microarray, Alexa647 label, 635 nm, artefact control for SMM control protein annotation, primary screen (AID 1127).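 Note: z combines 667 nm emission intensity with signal-to-noise across three replicate slides.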 As to conditions: ConA-A647 binding fluorescence, higher = more signal.

Active and inactive are the calls of the source.

Albumin (Bos taurus), sequence (P02769 whole entry, looked up): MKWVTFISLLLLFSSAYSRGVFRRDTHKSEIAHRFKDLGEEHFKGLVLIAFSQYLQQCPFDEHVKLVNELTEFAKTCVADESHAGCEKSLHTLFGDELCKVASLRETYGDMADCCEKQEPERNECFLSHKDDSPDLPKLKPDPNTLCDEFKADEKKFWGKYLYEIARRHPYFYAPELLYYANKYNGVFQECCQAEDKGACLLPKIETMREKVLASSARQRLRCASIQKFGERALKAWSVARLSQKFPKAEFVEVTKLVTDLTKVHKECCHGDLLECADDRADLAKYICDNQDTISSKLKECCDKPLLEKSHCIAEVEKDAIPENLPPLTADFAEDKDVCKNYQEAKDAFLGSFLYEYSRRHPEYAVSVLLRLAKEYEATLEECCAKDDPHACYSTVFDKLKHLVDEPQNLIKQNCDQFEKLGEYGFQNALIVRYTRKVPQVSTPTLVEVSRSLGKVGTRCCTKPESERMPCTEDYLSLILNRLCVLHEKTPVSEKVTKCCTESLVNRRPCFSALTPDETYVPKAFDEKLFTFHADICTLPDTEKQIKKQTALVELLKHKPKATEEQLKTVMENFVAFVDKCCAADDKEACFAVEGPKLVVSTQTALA
Concanavalin-A (Canavalia ensiformis), sequence (P02866 whole entry, looked up): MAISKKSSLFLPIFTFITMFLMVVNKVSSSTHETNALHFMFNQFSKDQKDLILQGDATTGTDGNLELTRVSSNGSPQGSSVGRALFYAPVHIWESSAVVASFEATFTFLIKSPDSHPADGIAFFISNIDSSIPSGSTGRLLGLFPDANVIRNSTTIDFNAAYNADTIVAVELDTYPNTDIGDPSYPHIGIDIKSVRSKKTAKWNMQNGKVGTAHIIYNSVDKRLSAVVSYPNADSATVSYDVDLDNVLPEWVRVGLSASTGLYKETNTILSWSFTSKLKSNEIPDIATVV

For `CCOC(=O)C1=C[C@@H](CC)N(S(=O)(=O)c2ccc(C)cc2)[C@H]1c1ccccc1`, the composite z-score with Albumin (Bos taurus) turned out to be 0.874; in assay [2], 0.0539; in [3], 0.0572; in assay [4] it was 0.526; in [5], 1.35; in assay [6], 0.83. Also, the results for the composite z-score (with Sam68 (KHDRBS1); in assay [7]; in assay [8]) were 1.29, 0.0777 and 1.1, respectively. In addition, the composite Z-score in assay [1] was 0.339 (inactive).

Take `CC(C)=CCCC(C)=CC(O)C1C=CC2C(=O)N(c3ccccc3)C(=O)C2N1Nc1ccccc1` (stereo not given): the composite z-score with Albumin (Bos taurus) amounted to 0.977; in assay [2], 0.461; in [3] it was 0.251; in assay [4], 0.646; in [5], 1.52; in assay [6], 0.78. Moreover, the composite z-score was 1.27 with Sam68 (KHDRBS1), -0.0528 in [7] and 1.14 in [8]. The composite Z-score in assay [1] is -0.0662 (inactive).

Regarding `COCCOC(=O)N1C(=O)[C@@]2(c3cc(C#CCC(C(=O)OC)C(=O)OC)ccc31)[C@H](c1ccccc1OCCO)N1[C@H](c3ccccc3)[C@H](c3ccccc3)OC(=O)[C@H]1[C@@H]2C(N)=O`, the composite z-score with Albumin (Bos taurus) is 0.101; in assay [2], 0.173; in assay [3], -0.0357; in assay [4], 0.503; in assay [5], 2.03; in [6], 1.5. For the same compound, the composite z-score with Sam68 (KHDRBS1) was 1.25; in [7] it was 0.237; in [8], 1.07. Also, the composite Z-score in assay [1] is -0.167 (inactive).

In the case of `Cc1ccccc1C(O)C1C=CC2C(=O)N(C)C(=O)C2N1Nc1ccccc1` (stereo not given), the composite z-score with Albumin (Bos taurus) was 1; in [2], 0.0674; in assay [3], -0.0168; in assay [4] it was 0.821; in [5] it was 2.05; in assay [6] it was 0.415. Further, the composite z-score with Sam68 (KHDRBS1) is 1.23; in assay [7], -0.345; in assay [8], 1.15. Also, the composite Z-score in assay [1] is 0.0032 (inactive).

Regarding `COCC1=C2[C@@H](CCc3ccccc3)OB(O)C[C@@H]2[C@@H]2C(=O)N(Cc3ccccc3)C(=O)[C@@H]2C1`, the composite z-score with Albumin (Bos taurus) is 0.818; in [2], -0.102; in assay [3], -0.14; in assay [4] it was 0.404; in assay [5] it was 0.532; in assay [6], -0.0804. The composite z-score in the assay on Sam68 (KHDRBS1) is -0.42; in assay [7], 0.137; in assay [8] it was -0.777. Besides, in assay [1], the composite Z-score is -0.524 (inactive).

Consider `CC1CC/C=C\[C@H]2OC34C=CCN(Cc5ccccc5)C(=O)[C@H]3N(CCCCCO)C(=O)[C@@H]4C2C(=O)O1` (stereo not given in full), for which the composite z-score in the assay with Albumin (Bos taurus) is 0.363; in assay [2] it was -0.213; in assay [3], -0.19; in [4], 0.871; in assay [5], -0.351; in [6], 1.4. For the same compound, the composite z-score is -0.883 with Sam68 (KHDRBS1), -0.0737 in assay [7] and -0.811 in assay [8]. Also, the composite Z-score in [1] was 0.815 (inactive).

As for `CC(C)C(=C=CC[C@@H](O)c1ccccc1OCCO)C[C@@H](O)c1ccccn1`, the composite z-score in the assay with Albumin (Bos taurus) is 0.0682; in [2], -0.0847; in assay [3], -0.111; in assay [4], 0.738; in [5], 0.287; in [6], -0.0744. Further, the results for the composite z-score (in the assay with Sam68 (KHDRBS1); in [7]; in assay [8]) were 0.95, -0.0374 and 0.451, respectively. Besides, in [1], the composite Z-score was -0.776 (inactive).

As to `COCCOC(=O)N1C(=O)[C@@]2(c3cc(C#CCNC(N)=O)ccc31)[C@H](C(=O)N1CCN(c3ncccn3)CC1)[C@H]1C(=O)O[C@H](c3ccccc3)[C@H](c3ccccc3)N1[C@@H]2c1ccccc1OCCO`, the composite z-score amounted to 0.413 with Albumin (Bos taurus); 0.209 in assay [2]; 0.0066 in assay [3]; 0.358 in [4]; 1.08 in assay [5]; 0.427 in assay [6]. The composite z-score with Sam68 (KHDRBS1) was found to be 1.31; in [7], 0.867; in assay [8], 1.02. Besides, the composite Z-score in assay [1] is 0.255 (inactive).

For `O=C1N(CCS(=O)(=O)c2ccccc2)c2ccccc2C[C@@]12COC(c1ccc(OCCCO)cc1)=N2`, the composite z-score is -0.746 in the assay with Albumin (Bos taurus); 0.364 in assay [2]; 0.314 in [3]; 0.636 in [4]; 2.4 in [5]; 0.266 in assay [6]. Further, the composite z-score with Sam68 (KHDRBS1) was 1.3; in [7], 0.866; in [8] it was 1.15. For the same compound, the composite Z-score in assay [1] was -0.279 (inactive).

Turning to `O=C1O[C@@H](c2ccccc2)[C@@H](c2ccccc2)N2[C@@H](c3ccc(O)cc3)[C@]3(C(=O)Nc4ccc(C#CC5=CCCCC5)cc43)[C@@H](C(=O)O)[C@H]12`, the composite z-score with Albumin (Bos taurus) was found to be 0.885; in assay [2] it was 0.139; in assay [3], 0.0685; in [4] it was 0.715; in [5] it was 1.86; in assay [6] it was 0.788. Further, the composite z-score in the assay with Sam68 (KHDRBS1) was 1.32; in [7], -0.194; in assay [8], 0.9. For the same compound, the composite Z-score in assay [1] is 0.341 (inactive).

As for `[N-]=[N+]=NCc1ccccc1C[C@]1(C(=O)NCCN2CCOCC2)N=C(c2ccc(OCCCO)cc2)O[C@H]1c1ccccc1N=[N+]=[N-]`, the composite z-score with Albumin (Bos taurus) stood at 0.926; in assay [2] it was 0.356; in assay [3], 0.253; in assay [4], 0.599; in [5] it was 2.62; in assay [6] it was 0.645. Moreover, the results for the composite z-score (in the assay with Sam68 (KHDRBS1); in [7]; in assay [8]) were 1.29, -0.509 and 1.16, respectively. In addition, the composite Z-score in assay [1] is 0.255 (inactive).

Regarding `C=C[C@@H](COC(C)=O)N(Cc1ccccc1[N+](=O)[O-])S(=O)(=O)c1ccc(Br)cc1`, the composite z-score with Albumin (Bos taurus) was 0.138; in [2] it was 0.122; in assay [3], 0.181; in assay [4], 0.659; in assay [5], -0.0383; in assay [6], 0.343. Moreover, the composite z-score stood at 0.92 in the assay on Sam68 (KHDRBS1), 1.32 in [7] and 0.602 in [8]. The composite Z-score in [1] was 1.55 (inactive).

As for `COc1cccc(C(=O)O[C@H]2CC[C@]3(C)C4=C(CCC3C2(C)C)[C@]2(C)CC[C@H]([C@H](C)CCCC(C)C)[C@@]2(C)CC4)c1` (stereo not given in full), the composite z-score in the assay with Albumin (Bos taurus) was 0.111; in assay [2], -0.0414; in assay [3] it was -0.132; in assay [4], 0.202; in assay [5] it was 0.279; in [6], -0.147. Further, the values for the composite z-score (in the assay with Sam68 (KHDRBS1); in assay [7]; in assay [8]) were 0.166, 0.585 and 0.254, respectively. For the same compound, in [1], the composite Z-score was -0.424 (inactive).

For `CC(C)NC(=O)[C@@]1(Cc2ccccc2I)c2ccccc2C(=O)N(Cc2ccccc2)[C@H]1c1ccc(CO)cc1`, the composite z-score with Albumin (Bos taurus) was 0.162; in assay [2], 0.204; in [3] it was -0.0608; in assay [4] it was 0.481; in assay [5] it was 1.96; in assay [6] it was 0.206. The figures for the composite z-score (with Sam68 (KHDRBS1); in [7]; in [8]) were 1.29, 0.325 and 0.968, respectively. Also, in assay [1], the composite Z-score is 1.17 (inactive).

Regarding `O=C1OCC=C[C@H]2OC34C=CCN(c5ccc(Cl)cc5)C(=O)[C@H]3N(CCCCCCO)C(=O)[C@@H]4[C@@H]12` (stereo not given in full), the composite z-score in the assay with Albumin (Bos taurus) is -0.95; in [2], -0.226; in assay [3], -0.148; in [4], 0.978; in assay [5], 0.568; in assay [6], 0.688. The composite z-score in the assay with Sam68 (KHDRBS1) was -1.02; in [7], -1.03; in assay [8], -1.59. Also, the composite Z-score in [1] was 0.276 (inactive).

As for `[N-]=[N+]=NCc1ccccc1C[C@]1(C(=O)O)N=C(c2ccc(OCCCO)cc2)O[C@H]1c1ccccc1`, the composite z-score is 0.954 in the assay with Albumin (Bos taurus); -0.0414 in assay [2]; -0.0633 in assay [3]; 0.685 in assay [4]; 1.79 in assay [5]; 0.249 in assay [6]. The composite z-score is 0.52 in the assay with Sam68 (KHDRBS1), -0.741 in assay [7] and 1.11 in assay [8]. For the same compound, the composite Z-score in [1] was -0.37 (inactive).

On to `O=C1OCCC/C=C\[C@H]2OC34C=CCN(Cn5nnc6ccccc65)C(=O)[C@H]3N(CCCCCO)C(=O)[C@@H]4C12` (stereo not given in full), for which the composite z-score was 0.743 in the assay with Albumin (Bos taurus); -0.267 in assay [2]; -0.14 in [3]; 0.881 in assay [4]; 0.0505 in [5]; -0.477 in assay [6]. The composite z-score in the assay with Sam68 (KHDRBS1) is -0.445; in [7], -0.977; in assay [8], -0.702. Further, the composite Z-score in assay [1] is -0.263 (inactive).

The values are drawn from PubChem BioAssay.
